Reference: PubChem BioAssay (NCATS)
Inconclusive results are not listed. Activity calls are given as the source filed them. Unless noted, no rule for the calls is given here. Peptide text beside a SMILES is read from it.

How the values were obtained:
[1] = qHTS profiling of the MIPE4 collection as inhibitors of Plasmodium falciparum (DD2) proliferation (AID 743345); conditions: P. falciparum Dd2 in erythrocytes, SYBR Green DNA, 72 h; at 28.5 µM (top of the series) unless noted
How it was run: (§1)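 Erythrocytes infected with P. falciparum (0.3% parasitemia, 2.5% hematocrit) incubated with compounds 72 h at 37 C, 5% CO2. Lysis with saponin/Triton buffer containing SYBR Green I, overnight at room temperature in the dark; DNA fluorescence (485/535 nm) normalised to 0.29 uM artemisinin and DMSO.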

[2] = qHTS profiling of the MIPE4 collection as inhibitors of Plasmodium falciparum (DD2) proliferation (Rep 2) (AID 743346); conditions: P. falciparum Dd2 in erythrocytes, SYBR Green DNA, 72 h; at 28.5 µM (top of the series) unless noted
How it was run: as §1

[3] = qHTS profiling of the MIPE4 collection as inhibitors of Plasmodium falciparum (HB3) proliferation (AID 743347);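 also: plate controls were DMSO vehicle wells for no effect and artemisinin wells for full effect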; conditions: P. falciparum HB3 in erythrocytes, SYBR Green DNA, 72 h; at 28.5 µM (top of the series) unless noted
How it was run: as §1

[4] = High-throughput drug toxicity screening in the BPDCN cell line Gen2.2 (AID 1224824); conditions: Gen2.2 BPDCN cells; at 45.8 µM (top of the series) unless noted;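 also: cells exposed to compounds for 48 h before reading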
How it was run: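 Gen2.2, 500 cells/well, phenol red-free RPMI/10% FBS/Pen-Strep; 48 h cpd, 37 °C/5% CO2; CTG lum, 15 min RT. Norm: DMSO = 100%, bortezomib 9.2 uM final = 0%.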

[5] = High-throughput drug toxicity screening in the BPDCN cell line Cal-1 (AID 1224825); conditions: Cal-1 BPDCN cell viability, qHTS; at 45.8 µM (top of the series) unless noted
How it was run: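 500 Cal-1 cells/well, RPMI + glutamine + 10% FBS (phenol red-free); cpd added by pin tool; 48 h, 37C, 5% CO2; CTG 15 min RT, lumi read. Normalised: DMSO 100%, bortezomib 9.2 uM 0%.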

[6] = qHTS Screen of the MIPE 4.0 Collection Against Ewings Sarcoma (RDES) (AID 1259252; active = well fitted inhibition curve with a large enough effect; also: nearly all actives have a fitted effect of over 35% in size; also: potency is read from the fitted curve at half-maximal effect)
How it was run: (§2)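 Cells plated in serum-containing RPMI (5% FBS) and treated with compound dilutions for 48 h. Readout luminescent viability; normalization relied on vehicle (no inhibition) and media-only columns (full inhibition).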

[7] = qHTS Screen of the MIPE 4.0 Collection Against Ewings Sarcoma (TC71) (AID 1259253; active = well fitted inhibition curve with a large enough effect; also: nearly all actives have a fitted effect of over 40% in size; also: potency is read from the fitted curve at half-maximal effect)
How it was run: as §2

[8] = qHTS Screen of the MIPE 4.0 Collection Against Ewings Sarcoma (EW8) (AID 1259255; active = well fitted inhibition curve with a large enough effect; also: nearly all actives have a fitted effect of over 35% in size; also: potency is read from the fitted curve at half-maximal effect;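 as to viability: 100% = DMSO-treated cells and 0% = medium-only wells without cells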)
How it was run: as §2

[9] = qHTS assay for measurement of the activity of small molecule inhibitors on Zika virus induced Caspase-3 activity in human astrocytoma cells (AID 1224859; active = well fitted inhibition curve with a large enough effect;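 also: plate controls were ZIKV-infected untreated cells for no effect and uninfected cells for full effect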)
How it was run: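 Luminescent caspase-3/7 read-out (30 min reagent, room temperature) in human SNB-19 cells infected 6 h with ZIKV (2 FFU/cell) after 1 h compound pre-incubation; Data were normalised to uninfected and infected wells.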

Row | SMILES | parasite growth remaining, % of DMSO control (lower = more inhibition) [1] | parasite growth, % of control (lower = inhibition) [2] | growth, % of control [3] | cell viability, % of control (lower = more cytotoxic) [4] | viability (% of control) [5] | Potency [6] | Potency [7] | Potency [8] | Potency [9]
1 | Cc1cccc(C#Cc2ccccc2)n1 | 98.6% | 36.6% | 42% | 40.7% | 57.2% |  |  |  | 
2 | O=C(CS(=O)Cc1ccco1)NCC=CCOc1cc(CN2CCCCC2)ccn1 (centres undefined) | 95.7% | 53.3% | 86.8% | 120% | 112% | inactive | inactive |  | 
3 | Cc1nc(-c2ccc(OCC(C)C)c(C#N)c2)sc1C(=O)O | 91.7% | 43.1% | 62% | 41.7% | 105% | inactive |  | inactive | 
4 | Cc1ccc(NC(=O)c2ccc(CN3CCN(C)CC3)cc2)cc1Nc1nccc(-c2cccnc2)n1 | 10.8% |  | 4.5% | 308% | 81% |  |  |  | inactive
5 | O=c1oc2cc(O)ccc2s1 | 123% | 54.9% | 99.9% | 68.5% | 92.8% | 16.6 µM (active) | 18.7 µM (active) | 13.2 µM (active) | inactive
6 | Cc1cccc(C)c1OCC(=O)N[C@@H](Cc1ccccc1)[C@@H](O)C[C@H](Cc1ccccc1)NC(=O)[C@H](C(C)C)N1CCCNC1=O | 8.67% |  | 3.91% | 28% | 91.4% |  |  |  | inactive
7 | Clc1ccc2c(N3CCN(CCCN4CCN(c5ccnc6cc(Cl)ccc56)CC4)CC3)ccnc2c1 | 9.96% [at 9.64 µM] | 21.1% [at 9.64 µM] | 14.1% [at 9.64 µM] | 88.7% [at 23.2 µM] | 112% [at 23.2 µM] | inactive | inactive | inactive | inactive
8 | COC1=C(OC)C(=O)C(CCCCCCCCCCO)=C(C)C1=O | 84.8% | 32.3% | 73.4% | 145% | 24.2% |  |  |  | inactive
9 | O=C1NC(=O)C(c2ccccc2[N+](=O)[O-])=C1Nc1ccc(O)c(Cl)c1 | 87.1% | 106% | 125% | 124% | 36.6% | 20.9 µM (active) |  |  | inactive
10 | C[C@@H](c1ncncc1F)[C@](O)(Cn1cncn1)c1ccc(F)cc1F |  |  |  | 56.5% | 55.6% | inactive | inactive |  | 
11 | CC1Cc2ccccc2N1NC(=O)c1ccc(Cl)c(S(N)(=O)=O)c1 (centres undefined) |  |  | 48.2% | 106% | 104% |  | 20.9 µM (active) |  | inactive
12 | O=C1CCc2ccc(OCCCCN3CCN(c4cccc(Cl)c4Cl)CC3)cc2N1 | 65.1% | 53.7% | 62.9% | 498% | 110% |  |  |  | 
13 | O=C(NCC1CCCCN1)c1cc(OCC(F)(F)F)ccc1OCC(F)(F)F (centres undefined) |  |  |  | 42.6% | 12.9% |  |  |  | inactive
14 | NS(=O)(=O)c1cc(C(=O)O)c(NCc2ccco2)cc1Cl | 103% |  | 84.6% | 75.9% | 108% | inactive | inactive |  | inactive
15 | CC(C)C[C@H](NC(=O)[C@H](Cc1ccccc1)NC(=O)c1cnccn1)B(O)O | 7.19% | 7.61% | 3.13% | 3.61% | 3.36% | 0.0332 µM (active) | 0.0418 µM (active) | 0.0166 µM (active) | inactive
16 | Clc1ccc(C(Cn2ccnc2)OCc2ccsc2Cl)c(Cl)c1 (centres undefined) | 7.57% |  | 8.47% | 75.4% | 32.2% |  |  |  | inactive
17 | Clc1ccc(C(Cn2ccnc2)OCc2ccc(Sc3ccccc3)cc2)c(Cl)c1 (centres undefined) | 6.46% |  | 9.13% | 183% | 100% |  |  |  | inactive
18 | COC(=O)[C@H](Cc1ccccc1)NC(=O)[C@@H](N)CC(=O)O (H-Asp-Phe-OMe) | 22.1% | 118% | 107% | 280% | 114% |  |  |  | inactive

Row | SMILES | parasite growth remaining, % of DMSO control (lower = more inhibition) [1] | parasite growth, % of control (lower = inhibition) [2] | growth, % of control [3] | cell viability, % of control (lower = more cytotoxic) [4] | viability (% of control) [5] | Potency [6] | Potency [7] | Potency [8] | Potency [9]
19 | CCCCCCCCOc1ccccc1C(=O)Nc1ccc(C(=O)OCC[N+](C)(CC)CC)cc1 | 5.8% | 26.3% | 8.46% | 52.3% | 14.9% | inactive |  | 16.6 µM (active) | 
20 | O=P(O)(O)C(O)(Cn1ccnc1)P(=O)(O)O |  |  |  | 109% [at 23.2 µM] | 108% [at 23.2 µM] | inactive | inactive |  | inactive
21 | Cc1ncc([N+](=O)[O-])n1CC(C)O (centres undefined) | 95.7% | 94.8% | 99.2% | 120% | 98.4% |  |  | inactive | inactive
22 | CCOC(=O)c1c(C)n(C)c2ccc(O)cc12 | 93.3% | 87.1% | 66.7% | 232% | 87.8% |  |  |  | inactive
23 | N=C(N)c1ccc2cc(OC(=O)c3ccc(N=C(N)N)cc3)ccc2c1 | 9.8% | 14% | 12.8% | 175% | 102% | inactive |  | inactive | inactive
24 | CN(C)c1ccc(O)c2c1C[C@H]1C[C@H]3[C@H](N(C)C)C(=O)C(C(N)=O)=C(O)[C@@]3(O)C(=O)C1=C2O | 9.85% |  | 6.27% | 77.4% | 80% |  | 4.69 µM (active) |  | inactive
25 | COCCCN1CCC(NC(=O)c2cc(Cl)c(N)c3c2OCC3)CC1 | 51.1% | 38% | 15.7% | 418% | 76.6% |  |  |  | inactive
26 | CC(=O)O[C@H]1C(=O)[C@@]2(C)C([C@H](OC(=O)c3ccccc3)[C@]3(O)C[C@H](OC(=O)[C@H](O)[C@@H](NC(=O)c4ccccc4)c4ccccc4)C(C)=C1C3(C)C)[C@]1(OC(C)=O)CO[C@@H]1C[C@@H]2O (some centres undefined) | 14.4% | 11.8% | 4.22% | 17% | 12.8% | inactive |  | inactive | inactive
27 | CC(C)c1ccc2c(c1)c(SC(C)(C)C)c(CC(C)(C)C(=O)O)n2Cc1ccc(Cl)cc1 | 42.3% | 22% | 11.8% | 111% | 119% |  | 20.9 µM (active) |  | inactive
28 | OC(CN1CCN(c2cccc(Cl)c2)CC1)C(c1ccccc1)c1ccccc1 (centres undefined) | 90.9% | 66% | 47% | 319% | 88.8% | inactive |  |  | inactive
29 | CCN(CC)C(=S)SSC(=S)N(CC)CC | 92.7% | 53.4% | 64.3% | 6.77% | 3.25% | 0.118 µM (active) | 0.0132 µM (active) | 0.0187 µM (active) | inactive
30 | NNc1nncc2ccccc12 | 92.8% |  | 95.2% | 166% | 104% | inactive | inactive |  | 
31 | CNC[C@@H](O)[C@@H](O)[C@H](O)[C@H](O)CO | 123% |  | 75.9% | 216% | 115% | inactive | inactive |  | inactive
32 | CCCc1cc(=O)[nH]c(=S)[nH]1 | 93.3% |  | 103% | 62.4% | 14.9% | inactive | inactive |  | inactive
33 | Cc1cc(=O)c2c(O)c3c(O)cc(=O)c4c3c3c(cc(O)c1c23)C(C)(C)C=4O | 23.7% | 13.7% | 5.99% | 130% | 94.6% |  |  |  | inactive
34 | O=C(O)c1cc(=O)c2c(OCC(O)COc3cccc4oc(C(=O)O)cc(=O)c34)cccc2o1 | 96.7% | 106% | 81% | 106% | 115% | inactive | inactive |  | 
35 | Nc1nc(Cl)nc2c1ncn2[C@H]1C[C@H](O)[C@@H](CO)O1 | 90.9% | 114% | 103% | 93.3% | 12% | 0.235 µM (active) | 0.372 µM (active) | 0.372 µM (active) | inactive
36 | NCCCCNCCCN | 95.4% |  | 577% | 3.46% | 3.12% | inactive | inactive |  | inactive
